G9a block = qHTS Assay for Inhibitors of Histone Lysine Methyltransferase G9a | AID 504332, 2011 | G9a H3K9 monomethylation, AlphaScreen, 2 h | 350,000 tested, 8.8% active | Histone-lysine N-methyltransferase EHMT2 (Homo sapiens), Q96KQ7 | Potency, µM (series often up to 102 µM), for the others: top-dose activity, negative = inhibition, most hits filed as inhibitors; also: potency is read from the fitted curve at half-maximal effect; % is scaled to controls: 0 for no effect and ±100 for the full control effect; nearly all actives have a fitted effect of over 75% in size
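Compounds were preincubated with 20 nM G9a for 15 min, after which biotinylated H3K9 peptide (500 nM) and SAM (20 uM) started a 2 h room-temperature reaction. Monomethylated product was quantified by antibody-based AlphaScreen chemiluminescence.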
PLK1 PBD inh = qHTS for Inhibitors of PLK1-PDB (polo-like kinase 1 - polo-box domain): Primary Screen; AID 720504, 2013; Plk1 PBD binding of FITC phosphopeptide, fluorescence polarization; Potency, µM, for the others: max response, negative = inhibition, most hits filed as inhibitors; 360,000 tested, 2.8% active; also: potency is read from the fitted curve at half-maximal effect; series mostly up to about 57 µM; % is scaled to controls: 0 for no effect and ±100 for the full control effect; nearly all actives have a fitted effect of over 65% in size
BAZ2B inh = qHTS Assay for Inhibitors of BAZ2B; Potency, µM (titrated, usually from 114 µM), for the others: at the top dose activity change, negative = inhibition, usual class: inhibitors; 360,000 tested, 4.4% active; AlphaScreen BAZ2B-H3K14Ac peptide displacement; AID 504333, 2011; also: potency is read from the fitted curve at half-maximal effect; % is scaled to controls: 0 for no effect and ±100 for the full control effect; nearly all actives have a fitted effect of over 60% in size
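Multi-concentration screen (max 110 uM) measuring displacement of acetylated histone H3 peptide from BAZ2B by AlphaScreen, using 50 nM protein, 50 nM peptide and 10 ug/mL streptavidin donor plus Ni-chelate acceptor beads.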
PI5P4Ka inh = qHTS for Inhibitors of phosphatidylinositol 5-phosphate 4-kinase (PI5P4K) | max response, % | 330,000 tested, 1.2% active | PI5P4Kalpha enzyme, ADP-Glo luminescence, 60 min; stronger effect = lower value | Phosphatidylinositol 5-phosphate 4-kinase type-2 alpha (Homo sapiens), P48426; active = max response of -50% or lower; inconclusive = between -30% and -50%; inactive = -30% or higher; also: value at the top dose of about 77 µM; % is scaled to controls: 0 for no effect and ±100 for the full control effect
Target sequence (P48426 whole entry, looked up): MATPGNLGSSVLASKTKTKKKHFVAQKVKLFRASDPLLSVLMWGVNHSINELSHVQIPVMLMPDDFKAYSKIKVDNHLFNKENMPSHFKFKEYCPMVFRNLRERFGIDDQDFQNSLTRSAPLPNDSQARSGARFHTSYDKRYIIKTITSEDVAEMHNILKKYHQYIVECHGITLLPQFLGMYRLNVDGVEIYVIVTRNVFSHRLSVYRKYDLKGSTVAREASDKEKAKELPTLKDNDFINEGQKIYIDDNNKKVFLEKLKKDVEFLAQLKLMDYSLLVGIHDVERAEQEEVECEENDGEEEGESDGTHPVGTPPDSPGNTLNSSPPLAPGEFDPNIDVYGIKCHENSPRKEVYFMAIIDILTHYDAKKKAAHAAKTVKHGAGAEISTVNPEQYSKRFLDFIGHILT
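Controls without substrate or without enzyme flank wells where PI5P4Kalpha converts substrate using 5 microM ATP (final). Incubation lasts 60 minutes at room temperature; ADP formed is read by ADP-Glo luminescence.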
JMJD2A Tudor = qHTS Assay for Inhibitors of JMJD2A-Tudor Domain. Lysine-specific demethylase 4A (Homo sapiens), O75164. AlphaScreen JMJD2A-Tudor / H3K4me3 peptide binding. Potency, µM (titrated, usually from 114 µM), inactives show at the highest dose activity change, negative = inhibition, hits mostly inhibitors. 390,000 tested, 4.4% active. AID 504339, 2011; also: potency is read from the fitted curve at half-maximal effect; % is scaled to controls: 0 for no effect and ±100 for the full control effect; nearly all actives have a fitted effect of over 50% in size
HP1b binding inh = HTS for Inhibitors of HP1-beta Chromodomain Interactions with Methylated Histone Tails. Chromobox protein homolog 1 (Homo sapiens), P83916. AlphaScreen HP1-beta / biotin-H3K9me3 peptide binding. Potency, µM (titrated, usually from 114 µM), inactives show at the highest dose activity change, negative = inhibition, actives largely listed as inhibitors. 390,000 tested, 0.56% active; also: potency is read from the fitted curve at half-maximal effect; nearly all actives have a fitted effect of over 70% in size
Target sequence (P83916 whole entry, looked up): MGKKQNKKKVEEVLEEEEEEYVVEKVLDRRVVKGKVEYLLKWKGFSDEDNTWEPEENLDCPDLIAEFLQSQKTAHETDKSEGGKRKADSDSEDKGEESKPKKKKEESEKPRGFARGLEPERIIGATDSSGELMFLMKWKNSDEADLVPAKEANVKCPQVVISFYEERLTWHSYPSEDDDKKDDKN
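Compound inhibition of the preformed complex between 50 nM HP1-beta and 50 nM biotinylated H3K9me3 peptide was read by AlphaScreen. Buffer was PBS pH 7.4 with 0.01% Tween-20. Incubations ran 30 min at room temperature, with 10 ug/mL donor/acceptor beads.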
An asterisk follows results filed as active; u = inconclusive; x = no result given; [ ] = remark or other dose. Shown are actives, neighbours in structure and some others; about 12% of the full set was active somewhere. Unless noted, calls follow the shape of the dose curve; as a rule, active = well fitted curve in the direction sought with a large enough effect; inconclusive = small, poorly fitted or top-dose-only effect, or another doubt; inactive = no such curve, though single readings can be large; an effect the other way counts as inactive or inconclusive.

SMILES | G9a block | PLK1 PBD inh | BAZ2B inh | PI5P4Ka inh | JMJD2A Tudor | HP1b binding inh
CC1C(=NO)C(C)C(c2ccc(N(C)C)cc2)NC1c1ccc(N(C)C)cc1 (centres undefined) | -5.0%[0.0925 µM] | -1.5% | 39.8µM* | x | -7.7% | 29.1%
COc1ccc(CNCc2ccc3c(c2)OCO3)c(OC)c1OC | 44.7µM* | -1.3% | -31.2% | -1.1 | 0.794µM* | u
O=C(NC(=S)Nc1nc2c(s1)CCCC2)c1ccc(C(=O)c2ccccc2)cc1 | -38.8%[59 µM] | -3.8% | -9.9% | 3.3 | -26.4% | -12.2%
Cc1nc2cnc(Oc3ccccc3)nc2n(CCC#N)c1=O | 3.8%[12.7 µM] | x | x | x | x | x
O=S(=O)(Nc1ccc(N2CCCCC2)cc1)c1cccs1 | 35.5µM* | -12.4% | u | x | u | -25.9%
COc1ccc(N(C(=O)c2cnccn2)C(C(=O)NC2CCCCC2)c2ccccc2)cc1 (centres undefined) | 13.3%[59 µM] | 0.0% | 0.3% | -0.1 | -10.7% | 21.0%
COc1ccc(C(c2nnnn2Cc2ccccc2)N2CCN(C(=O)c3ccco3)CC2)cc1 (centres undefined) | 56.2µM* | -17.5% | -33.8% | 3.0 | -2.7%[11.4 µM] | 27.1%
O=c1c2ccccc2nc2c3ccccc3c(NCc3ccccn3)nn12 | 31.6µM* | -26.8% | 50.1µM* | 2.7 | u | 42.9%
Cc1sccc1C1C(C#N)=C(N)SC(N)=C1C#N | 1.12µM* | x | -35.4% | x | x | x
Cc1csc(C(C#N)C(=O)c2ccncc2)n1 (centres undefined) | 50.1µM* | -11.5% | -37.6% | -7.1 | -16.6% | 14.3%
CCN(CC)CCN(C(=O)c1ccc(Br)s1)c1nc2cc3c(cc2s1)OCCO3 | 50.1µM* | -9.4% | x | -1.3 | -12.7% | 35.7%
OCCN(Cc1ccccc1)Cc1ccccc1O | 10µM* | -16.0% | 56.2µM* | 0.3 | u | 79.4µM*
Cc1cc(SCC(=O)N2CCN(C(=O)c3ccco3)CC2)c(C)cc1Br | -27.8%[12.7 µM] | -22.8% | -36.3% | 5.0 | -7.8% | 34.1%
O=C1/C(=C/c2ccco2)Cc2ccccc21 | u | -7.5% | u | -3.9 | -30.7% | -19.7%
O=C(NN=C1CCCCCC1)c1cc(-c2ccccc2)nc2ccccc12 | 9.7% | 2.99µM* | -3.6%[57.1 µM] | u | u | -14.8%
C=C[C@]1(C)C=C2C(=O)C[C@H]3C(C)(C)CCC[C@]3(C(=O)O)[C@@]2(O)CC1 | x | -2.1% | x | 1.8 | x | x
FC(F)(F)c1cc(C(F)(F)F)c2ccc(N3CCN(c4ccc(Cl)cc4)CC3)nc2n1 | 1.1%[59 µM] | -1.2% | -5.6% | 0.8 | 11.6% | 30.8%
O=Cc1nc(-c2ccccc2Cl)n2ccccc12 | 0.8%[59 µM] | -1.3% | -5.6% | x | -6.6% | 11.6%
CC(=O)C1=C(C)NC(=O)NC1c1ccc(OC2CCCC2)cc1 (centres undefined) | 5.1%[12.7 µM] | 6.4% | 6.7% | x | -7.9% | 23.4%
CCCCOc1ccc(C(=O)Nc2onc3c2CCCC3)cc1 | 1.3%[59 µM] | x | 1.6% | x | -3.8% | 46.3%
C=CCc1ccccc1OCC(O)CN1CCN(CCN2C(=O)c3cccc4cccc(c34)C2=O)CC1 (centres undefined) | 39.8µM* | -7.2% | u | -8.9 | u | u
O=C(O)CSc1c(O)c2ccccc2[nH]c1=O | 4.47µM* | 21.2µM* | 14.1µM* | u | 11.2µM* | 26.5%
O=C(O)c1ccc(/C=C2\SC(=S)N(Nc3ccccc3)C2=O)cc1 | 50.1µM* | 21.2µM* | u | u | -23.2% | -5.1%
CC(C)N=C(N)/N=C(\N)Nc1ccc(Cl)cc1 | 13.2%[21.5 µM] | x | x | x | x | x
Cc1cc(C)cc(NC(=O)CSc2oc(-c3cccs3)nc2S(=O)(=O)c2ccccc2)c1 | -1.9%[59 µM] | x | 31.6% | x | -6.8% | 47.9%
SMILES | G9a block | PLK1 PBD inh | BAZ2B inh | PI5P4Ka inh | JMJD2A Tudor | HP1b binding inh
COc1ccc([N+](=O)[O-])cc1NC(=O)CC1SC(=Nc2cccc(C)c2C)N(/N=C/c2cccc(OC)c2OC)C1=O (centres undefined) | 35.5µM* | -15.4% | -22.3% | -1.1 | -29.0% | -14.3%
COc1ccc(/C=C\c2onc(C)c2S(=O)(=O)N2CCC(C(=O)Nc3ccccc3OC)CC2)cc1 | -22.6%[59 µM] | x | x | x | -10.3% | 20.5%
Cc1cc(C(=O)CSc2nnnn2C)c(C)n1C1CC1 | 0.3%[59 µM] | -0.8% | u | 3.2 | -6.5% | 10.8%
Cc1cccc(OCCCCCn2ccnc2)c1 | 31.6µM* | 3.6% | 50.1µM* | -3.3 | 3.16µM* | u
COc1ccccc1C(=O)Nc1nc(-c2cccs2)c(NC(C)=O)s1 | u | -12.7% | -8.5% | -5.3 | -4.7% | 24.3%
NCC1O[C@@H](OC2C(N)C[C@H](N)[C@@H](O[C@H]3OC(CO)C(O)C(N)C3O)C2O)C(N)C(O)C1O (some centres undefined) | -5.0%[2.33 µM] | x | x | x | x | x
Cc1cc(-c2csc(NC(=O)c3ccccc3C(F)(F)F)n2)c(C)n1Cc1ccccc1 | 44.7µM* | -6.8% | 14.4% | -25.0 | -17.1% | 3.6%
CCOC(=O)c1c(C2COc3ccccc3O2)csc1NC(=O)c1ccco1 (centres undefined) | 1.58µM* | 2.51µM* | u | x | 31.6µM* | 17.8µM*
COc1ccc(CNCCCSc2ncccn2)c(OC)c1 | 18.7% | -4.5% | -6.4% | 3.7 | -23.3% | 11.5%
O=C(COc1ccccc1)N1CCN(C(=O)c2ccc([N+](=O)[O-])cc2)CC1 | x | -0.6% | -7.0% | 1.6 | -26.5% | 46.2%
COc1ccc(C2c3c(nc(C)[nH]c3=O)Oc3ccc4ccccc4c32)cc1OC (centres undefined) | x | x | x | x | -11.6% | x
COCCSc1nnc(NS(=O)(=O)c2ccc(C)cc2)s1 | 18.6%[12.7 µM] | -18.6% | u | -4.3 | -21.8%[57.1 µM] | 10.4%
O=C(Nc1cccc(NC(=O)c2nccc3ccccc23)c1)c1ccco1 | 44.7µM* | -4.7% | -22.4% | x | -30.3% | 1.4%
O=C1OCC2=C1C(c1cccc(Cl)c1)CC(=O)N2c1ccc(C(F)(F)F)cc1 (centres undefined) | 2.0%[59 µM] | x | -15.0% | x | -10.4% | 17.2%
COc1ccc(CNCCNC(=O)c2cccs2)cc1OC | 11.2µM* | 5.8% | x | -2.1 | 20µM* | u
CCNc1nc(NCC)nc(N(CC)C(N)=S)n1 | 1.78µM* | u | -24.0% | 2.7 | -10.4% | -3.9%
O=C(Nc1cc(C(F)(F)F)ccc1Cl)c1cnn(-c2ccccc2)c1-n1cccc1 | -2.4%[59 µM] | x | 5.4% | x | 13.4% | 47.0%
O=C(COc1ccc(Br)cc1)N1CCN(c2ccc([N+](=O)[O-])c(N3CCCCC3)c2)CC1 | 35.5µM* | 8.4% | -12.8% | 0.0 | u | -9.3%
CN(C)c1ccc(C(=O)OCC(=O)Nc2ccc(N3CCOCC3)cc2)cc1 | -0.3% | -11.3% | -1.7% | -6.5 | 4.4% | 24.1%
COc1cccc(CNC(=O)C2CSC3(C)CCC(=O)N23)c1 (centres undefined) | -3.0% | 3.4% | -3.4% | -1.3 | -9.7% | 42.7%

High-throughput results from PubChem.
